Source: PubChem (several laboratories)
14-3-3 Bad inh: disrupts binding of bovine 14-3-3 zeta to phospho-Bad peptide. P63103. TR-FRET 14-3-3zeta/Dy647-pBad peptide displacement, 1 h. inhibition, % at 21.7 µM. 220,000 tested, 0.71% active;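 active = inhibition above about 70%, limit read from the data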;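 note: 0% = full 14-3-3 plus peptide FRET controls and 100% = background without 14-3-3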
p47phox inh: p47phox (human) inhibition | P14598 | p47phox/p22phox peptide binding, fluorescence polarization, 2 h | inhibition, % at 24.7 µM | 220,000 tested, 0.53% active | AID 1274;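 note: 0% = p47phox with labelled peptide and 100% = labelled peptide alone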
Target sequence (P14598 whole entry, looked up): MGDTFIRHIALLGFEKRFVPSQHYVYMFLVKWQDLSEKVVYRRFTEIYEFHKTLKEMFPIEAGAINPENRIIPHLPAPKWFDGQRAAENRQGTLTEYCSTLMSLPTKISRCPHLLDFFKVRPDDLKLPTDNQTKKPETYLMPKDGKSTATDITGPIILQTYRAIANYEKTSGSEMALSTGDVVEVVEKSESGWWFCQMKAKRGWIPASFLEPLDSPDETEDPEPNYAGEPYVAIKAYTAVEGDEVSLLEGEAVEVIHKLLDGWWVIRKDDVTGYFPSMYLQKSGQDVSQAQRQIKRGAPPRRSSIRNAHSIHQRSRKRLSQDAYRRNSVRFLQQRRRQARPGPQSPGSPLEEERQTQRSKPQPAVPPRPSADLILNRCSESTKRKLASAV
eIF4E-4G inh: inhibitors of eIF4E and eIF4G interaction in translation initiation. P63073+Q04637. TR-FRET eIF4E-eIF4GI(517-606) binding, 2 h. inhibition, % at 21.7 µM. 220,000 tested, 0.37% active. AID 782;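 note: 0% = full FRET control wells and 100% = background wells lacking eIF4GI fragment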
Mcl1 Noxa PPI: disrupts binding of human Mcl-1 to Noxa peptide; TR-FRET Mcl-1/Noxa peptide binding, 2 h; inhibition, % at 21.7 µM; 220,000 tested, 1.5% active; AID 1022;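 active = compounds that cut the protein-peptide binding signal by more than 50% relative to plate controls in a single-dose test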;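 note: His-tagged Mcl-1 with rhodamine Noxa BH3 peptide and terbium anti-His antibody; 0% = Mcl-1 plus Noxa peptide wells and 100% = peptide-only wells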
Mcl1 Bid PPI: disrupts binding of human Mcl-1 to Bid peptide; Q07820; TR-FRET Mcl-1/Bid-Dy647 peptide binding, 1536-well; inhibition, % at 21.7 µM; 220,000 tested, 0.97% active;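 active = compounds that cut the binding signal by more than half at the single screening dose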;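 note: His-tagged Mcl-1 with europium anti-His antibody binding Bid BH3 peptide; 0% = Mcl-1 plus peptide wells and 100% = peptide-only wells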
Mcl-1 Bim block: disrupts Bim peptide binding to human Mcl-1; Q07820; Bead-based flow cytometry, Bim peptide-Mcl-1 binding; inhibition, % at 10 µM; 190,000 tested, 0.1% active; AID 1009; in the data active = inhibition above about 40%;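 note: 0% = no compound tracer wells and 100% = peptide blocker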
Starred values were filed as active, the others as inactive; nt = not tested or not shown; [ ] = dose if it differs, or a comment. This is a sample that favours compounds with a hit; in the whole collection about 3.4% have one here.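 Rule for the calls, unless noted: active = inhibition above about 30% (limit read from the data); inactive = the rest.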

SMILES	14-3-3 Bad inh	p47phox inh	eIF4E-4G inh	Mcl1 Noxa PPI	Mcl1 Bid PPI	Mcl-1 Bim block
CC(C)C(O)(C#CCN1CCCCC1)c1ccccc1 (stereo not given)	80*	-5	-12	31	18	-2
Cc1cc(C)c(S(=O)(=O)Nc2ccccc2C(=O)OCC(=O)NCc2ccccc2)c(C)c1	-13	-27	3	7	-11	0
COc1ccc(Nc2nc(-c3ccccc3)c3ccccc3n2)cc1	-2	-1	3	2	9	12
CC1=C(C(=O)N2CCc3ccccc32)C2(CCC(C)CC2)OC1=O (stereo not given)	84*	4	-1	12	-29	-6
CCN1CCN(c2nc(-c3ccncc3)nc3ccccc23)CC1	10	-1	4	51*	-15	5
CC(C)c1ccc(/C=C2\CC/C(=C\C=N\N(C)C)C2=O)cc1	-6	76*	-14	27	8	-1
CCn1ncc(/C=N/NS(=O)(=O)c2ccc(Cl)cc2)c1C	-17	-9	1	20	-64	-4
COc1cc2[nH]c(=O)n(CCC(=O)N3CCN(c4cccc(C)c4C)CC3)c(=O)c2cc1OC	19	13	8	21	54*	-3
Cc1ccc(NC(=O)Cn2ccc([N+](=O)[O-])n2)cc1Cl	-2	-1	0	2	4	0
C[C@H]1CCC[C@@]2(O[C@@H](CCO)C[C@@H](O)[C@@H]2O)O1	-3	-3	-1	-1	2	nt
C#CCOCCOCCOCCNc1nc(N2CCN(C(=O)[C@H](Cc3ccc(O)cc3)n3cc([C@@H](N)C(C)CC)nn3)CC2)nc(N2CCN(C(=O)[C@H](Cc3cc4ccccc4[nH]3)n3cc([C@@H](N)Cc4ccc(O)cc4)nn3)CC2)n1 (stereo not given in full)	39	33*	-3	30	-38	nt
NC(=O)CSc1cn(Cc2ccc(F)cc2)c2ccccc12	3	-8	-6	24	-48	-2
Cc1ccc(/C=C2\SC(=S)N(/N=C/c3cc([N+](=O)[O-])ccc3O)C2=O)o1	-12	-10	15	91*	-21	1
O=C1N/C(=N/NC(=O)c2cccc3ccccc23)S/C1=C\c1ccccc1OCc1ccccc1	-8	-28	-4	19	57*	-1
Cn1cnc(S(=O)(=O)Nc2cc(-c3ccc(Cl)cc3)nn2C)c1	-19	2	-4	21	-13	nt
Cc1ccc(S(=O)(=O)N2CCN(C(=O)C3CCN(C(=O)c4ccccc4C)CC3)CC2)cc1C	-13	-4	4	-2	-22	1
COc1ccc(O)c(N)c1	6	43*	7	89*	-47	6
N=c1sccn1CC(=O)NCCc1ccc(Cl)cc1Cl	14	-10	-3	51*	41	0
O=C(Nc1cc(C(F)(F)F)ccc1N1CCOCC1)c1c(F)c(F)c(F)c(F)c1F	1	1	2	12	-6	0
COc1cccc(C2c3[nH]c4ccccc4c3CCN2C(=O)Cn2cncn2)c1OC (stereo not given)	-9	-6	-1	-14	-51	0
O=C(c1cc(=O)c2ccccc2o1)N1CCN(c2ccccc2F)CC1	2	-13	7	10	-12	41*
CC1CC2OC(=O)C3(C)CCCC(C)(C23)C1(O)CCc1ccoc1 (stereo not given)	2	-3	2	3	-20	nt
CCOC(=O)c1c(N2C(=O)C=CC2=O)sc(C)c1C	3	-12	6	54*	36	-4
O=C(NC(=S)Nc1ccc(-c2ccc(CO)o2)cc1)c1cccs1	3	-20	-1	63*	-20	-3
C=C(C)CSc1cc(C)nc2c(-c3ccccc3)c(C)nn12	-2	-6	8	-2	3	nt
SMILES	14-3-3 Bad inh	p47phox inh	eIF4E-4G inh	Mcl1 Noxa PPI	Mcl1 Bid PPI	Mcl-1 Bim block
Cc1cc(NC(=O)Nc2ccc(Cl)c(Cl)c2)n(-c2ccccc2)n1	2	-12	3	-1	5	nt
CC(C)(C)N1OC2CC1c1nc3ccccc3n1C2 (stereo not given)	-3	50*	-6	-7	-32	nt
Cc1ccc(C)n1-c1nccc(-c2ccco2)n1	-12	1	0	3	-26	0
Cc1ccc(C)c(N2CCN(C(=O)C34CC5CC(C3)CC(n3nnc(C)n3)(C5)C4)CC2)c1	-3	-5	3	-2	-15	nt
O=C(CNC(=O)c1ccc(S(=O)(=O)N2CCCC2)cc1)N/N=C/c1ccc(Cl)cc1	-27	-1	6	7	-19	0
CCCC(C)NC(=O)c1c2c(nc3ccccc13)CCC2 (stereo not given)	15	12	16	38	-23	6
CCN1C(c2ccccc2)=C(c2ccccc2)S/C1=C/C=C1\SC(=S)N(C)C1=O	5	42*	1	-9	-15	27
C/C(=N\Nc1ccc([N+](=O)[O-])cc1[N+](=O)[O-])C(C)C(C)C (stereo not given)	-5	-10	3	22	5	-3
CCOC(=O)Cc1csc(NC(=O)c2ccc(Br)o2)n1	3	-6	0	0	-22	-1
O=C(O)c1ccc(N/N=C/c2ccc(F)c(F)c2)cc1	-5	-18	-8	7	-13	0
COc1cc(C=C(c2nc3ccccc3s2)c2nc3ccccc3s2)ccc1O	-5	-45	3	24	-4	-1
C=CCc1ccc(OCCCN2CCCC(C)C2)c(OC)c1 (stereo not given)	38	-5	1	12	59*	-4
CCC1CSC(Nc2ccc(C(=O)/C=C/c3ccc(OC)c(OC)c3)cc2)=N1 (stereo not given)	14	-134	-6	68*	-28	0
O=C(Nc1ccccn1)c1ccc([N+](=O)[O-])cc1Cl	4	-9	2	2	94*	-3
CCOC(=O)c1ccc(NC(=O)CC2S/C(=N/N=C/c3c[nH]c4ccccc34)NC2=O)cc1 (stereo not given)	27	-7	-3	61*	63*	nt
COc1ccc(C(CC(=O)N2CCOCC2)c2c(OC)cc(OC)c3c(-c4ccccc4)cc(=O)oc23)cc1 (stereo not given)	27	-2	27	54*	-18	nt
COc1ccc(-c2ccnc3nc(-n4cccc4)nn23)cc1	45	-5	-3	51*	14	-3
O=C(CSc1nc2ccccc2[nH]1)N=Nc1c(O)[nH]c2ccccc12	4	-45	-2	22	-33	12
COc1ccc2oc3ccccc3c(=O)c2c1	-17	-15	0	1	2	nt
COc1ccccc1N1CSC2=C(C#N)C(c3ccc(SC)cc3)CC(=O)N2C1 (stereo not given)	-8	-24	-4	83*	2	8
Cc1cccc(-n2c(C)cc(/C=C3/C(=N)N4C(c5ccccc5)=CSC4=NC3=O)c2C)c1	-6	-119	-1	13	-12	21
